# From PubChem BioAssay AID1671192 (National Center for Advancing Translational Sciences (NCATS), 2021)
# Records with an inconclusive call do not appear. A number with no mark means an inactive call. Calls follow the shape of the dose curve; as a rule, active = well fitted curve in the direction sought with a large enough effect; inconclusive = small, poorly fitted or top-dose-only effect, or another doubt; inactive = no such curve, though single readings can be large or run the other way.
# Molecular target: Polyunsaturated fatty acid lipoxygenase ALOX15 (Homo sapiens) (UniProt P16050)
# Assay: Counterscreen qHTS for inhibitors of human arachidonate 12S-lipoxygenase (ALOX12): ALOX15 Assay; also: 0% is about no effect
# Details: purified ALOX15 enzyme activity; series mostly up to 110 µM; activity change, negative = inhibition: at the top concentration
# Procedure, shortened: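 Xylenol orange–ferric complex formation, read as the 573 nm to 405 nm absorbance ratio, tracks product from 50 uM arachidonic acid turned over for 30 min at RT. Enzyme is 40 nM ALOX15, pH 7.5 HEPES buffer, compound-preincubated 15 min.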
# Sequence of Polyunsaturated fatty acid lipoxygenase ALOX15 (Homo sapiens) (P16050 whole entry, looked up): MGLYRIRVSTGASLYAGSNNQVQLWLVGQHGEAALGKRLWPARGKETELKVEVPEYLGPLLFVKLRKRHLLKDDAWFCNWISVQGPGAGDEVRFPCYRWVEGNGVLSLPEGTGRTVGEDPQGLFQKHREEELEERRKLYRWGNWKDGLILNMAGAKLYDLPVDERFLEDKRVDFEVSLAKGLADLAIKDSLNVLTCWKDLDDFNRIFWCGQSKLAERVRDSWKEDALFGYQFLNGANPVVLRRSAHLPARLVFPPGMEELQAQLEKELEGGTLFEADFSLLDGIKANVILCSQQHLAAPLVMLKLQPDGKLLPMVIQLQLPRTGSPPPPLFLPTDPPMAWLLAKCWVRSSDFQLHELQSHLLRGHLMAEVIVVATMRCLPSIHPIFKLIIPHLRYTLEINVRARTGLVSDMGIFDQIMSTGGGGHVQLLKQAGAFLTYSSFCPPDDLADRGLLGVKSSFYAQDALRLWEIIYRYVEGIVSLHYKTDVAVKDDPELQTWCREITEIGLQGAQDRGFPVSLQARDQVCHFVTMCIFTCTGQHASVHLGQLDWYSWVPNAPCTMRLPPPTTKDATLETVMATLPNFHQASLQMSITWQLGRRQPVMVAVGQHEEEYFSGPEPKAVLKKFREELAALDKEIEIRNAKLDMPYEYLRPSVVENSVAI
row,Structure (SMILES),"activity change, negative = inhibition"
1,COc1cccc(N2C(=O)NC(=NC3CCCCC3)C23CCN(C(=O)c2ccccc2OC)C3)c1 (stereo not drawn),-28.5%
2,CN1CC(=O)N(C2CCCNCC2)Cc2c1ncnc2N1CCCC(O)C1 (stereo not drawn),-10.6%
3,COc1cccc(N2C(=O)NC(=NC3CCCCC3)C23CCN(CC2CC2)CC3)c1,-19.5%
4,NCc1ccccc1-c1cc(C(F)(F)F)ccc1Cl,-8.37% [at 146 µM]
5,O=C(N1CCCC1)N1CCCC(c2nnc3n2CCNC3)C1 (stereo not drawn),9.46% [at 146 µM]
6,CC(C)OCCCNc1ncnc2c1CN(C1CCCNCC1)C(=O)CN2C (stereo not drawn),-3.71%
7,Cc1noc(C)c1C(=O)N1CCN(c2ccc(Cl)nn2)C(=O)C1,-19.1% [at 146 µM]
8,NCc1ccc(-c2cccc(O)c2)cc1,-24.9% [at 146 µM]
9,COc1ccc(C(=O)N2CCc3nc(C4CC4)nc(-c4ccc(Cl)cc4)c3C2)cc1,-10.3%
10,CN1CC(=O)N(C2CCCNC2)Cc2c(NCC3CCCCCC3)ncnc21 (stereo not drawn),-11.2%
11,COc1ccc(CN2CCCC23Cc2ccccc2CNC3=O)c(O)c1 (stereo not drawn),-18.1% [at 146 µM]
12,Cc1noc(C)c1C(=O)N1Cc2ccccc2CC2(CCCN(CC3CCNC3)C2)C1 (stereo not drawn),-7.51%
13,c1ccc(CN2CC(Oc3ccc4c(c3)OCO4)C2)cc1,12.5% [at 146 µM]
14,COC(=O)CNC(=O)C1CCc2nnc(CNC(=O)c3cccnc3)n21 (stereo not drawn),3.05%
15,Cc1ccc(CN2CCCC23Cc2ccccc2CNC3=O)cc1 (stereo not drawn),8.05% [at 146 µM]
16,O=[S+]([O-])(c1ccccc1)N1CC(Oc2ccc(F)c(F)c2)C1,-9.6% [at 146 µM]
17,CN1CC(=O)N(C2CCCNC2)Cc2c(NC3CCCCC3)ncnc21 (stereo not drawn),-25.8%
18,COc1ccc(CC(=O)N2Cc3ccccc3CC23CCCN([S+](C)(=O)[O-])C3)cc1 (stereo not drawn),7.85%
19,O=C(c1ccc2c(c1)OCO2)N1CCCC1c1nnc2n1CCNC2 (stereo not drawn),-14.1%

row,Structure (SMILES),"activity change, negative = inhibition"
1,COc1ccc(N2CC3CCC(C2)N3[S+](C)(=O)[O-])cc1,-3.15% [at 146 µM]
2,CN1CC(=O)N(C2CCNCC2)Cc2c1ncnc2N1CCc2ccccc2C1,-21.4%
3,C[S+](=O)([O-])N1CC2(CCN(Cc3ccc(Cl)cc3)C2)Cc2ccccc21 (stereo not drawn),-31.4% [at 146 µM]
4,CC(C)OCCCNc1ncnc2c1CN(C1CCNC1)C(=O)CN2C (stereo not drawn),-18%
5,CN(c1ccccc1)C1CNC1,-29.5% [at 233 µM]
6,CCOC(=O)C1CC1CN1CCCC2(Cc3ccccc3CNC2=O)C1 (stereo not drawn),1.6%
7,NCc1cccc(-c2ccc(F)cc2F)c1,-16.3% [at 146 µM]
8,CN1CC(=O)N(C2CCNC2)Cc2c(NCC3CCCCC3)ncnc21 (stereo not drawn),-16.9%
9,CC(C)NCCN1CCCC1,-12.6% [at 343 µM]
10,COc1ccccc1CNc1ncnc2c1CN(C1CCCNCC1)C(=O)CN2C (stereo not drawn),-29.5%
11,CC(C)OCCCNC(=O)c1cc(C2CC2)nc2onc(C3CCCN3)c12 (stereo not drawn),-5.04%
12,O=S1(=O)CCCN1C1CCN(Cc2cccc3ccccc23)CC1,5.45% [at 146 µM]
13,CN1CC(=O)N(C2CCCNC2)Cc2c1ncnc2N1CCN(Cc2ccccc2)CC1 (stereo not drawn),-18.3%
14,CNC(C)c1ccc(Oc2ccccc2)cc1 (stereo not drawn),6.86% [at 146 µM]
15,CCc1ccc(S(=O)(=O)c2nnn3c2nc(NCc2ccc(F)cc2)c2ccccc23)cc1,-5.83%
16,O=C1NCc2ccccc2CC12CCN(Cc1c[nH]c3ccccc13)CC2,-32%
17,CCCC(=O)N1Cc2ccccc2CC2(CCCN(CC3CCNC3)C2)C1 (stereo not drawn),1.43%
18,c1ccc2c(CN3CC(Oc4ccc5c(c4)OCO5)C3)cccc2c1,-20.3%
19,CC(C)c1nc2c(c(-c3ccc(Cl)cc3)n1)CCN(CC1CCCCC1)CC2,-16.6%
